Test results from PubChem BioAssay.
Results filed as inconclusive are left out. Unmarked numbers belong to inactive results.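 Rule for the calls: active = viability at or below 27.92% in each of two runs, the all-compound median minus 4 SD; inconclusive = no clear call, values can overlap the other calls; inactive = the rest.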

assay: viability of PTEN-null HCT116 cells – cell-based, HCT116 clonal line, CellTiter-Glo, pilot screen (AID 824); details: HCT116 PTEN-deleted viability, 60 h, at 10 µM, hits give low values;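 note: 0% = 20 µM Hyamine control and 100% = vehicle cell control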

| SMILES | viability |
| --- | --- |
| COc1cc2c(cc1OC)C(C(=O)NC1CC1)C1c3ccccc3CCN1C2=O (configuration not stated) | 97.3% |
| CCSc1nnc(Cn2c(=O)sc3ccccc32)n1C | 96.2% |
| COC(=O)c1ccc(N2C(=O)CC(Sc3n[nH]c(C)n3)C2=O)cc1 (configuration not stated) | 93.2% |
| Cc1ccc(-c2noc(CSc3nnnn3-c3ccccc3)n2)cc1 | 97.8% |
| CC(=O)c1cccc(NC(=O)c2cc(C(C)C)on2)c1 | 97.7% |
| COc1ccc(CNC(=O)c2cc3c(C)nc4ccccc4c3o2)c(OC)c1 | 75.2% |
| CCn1cc(S(=O)(=O)CC(=O)Nc2ccc(C)cc2)c2ccccc21 | 93% |
| COc1ccc(S(=O)(=O)NCCN2CCOCC2)c2ccccc12 | 95.1% |
| Cn1c(=O)c2c(nc(NCCc3ccccc3)n2Cc2ccc(F)cc2)n(C)c1=O | 55.3% |
| O=C(NCCc1cn2ccsc2n1)c1cccs1 | 102% |
| Cc1ccc2oc(=O)c3cnn(CC(=O)N(CCCN4CCOCC4)Cc4ccco4)c3c2c1 | 87.9% |
| Cc1ccccc1-c1noc(-c2cccs2)n1 | 90.4% |
| Cc1cc(S(=O)(=O)N2CCN(Cc3ccccc3)CC2)c(C)s1 | 81.1% |
| COc1ccc(OC)c(NC(=O)C2CCCN(S(=O)(=O)c3cccc4cccnc34)C2)c1 (configuration not stated) | 80.1% |
| CCC(C)N1C(=O)CCC1C(=O)NCc1ccc2c(c1)OCO2 (configuration not stated) | 97.2% |
| O=C(CCCOc1ccccc1)NCC1CCCO1 (configuration not stated) | 91.5% |
| COC(=O)c1ccccc1NC(=O)c1c(O)c2c([nH]c1=O)CCCC2 | 93% |
